According to PubChem BioAssay AID1159580 (chemical genetic matrix, 2015):
Out of some 5,500 compounds screened, about 2,000 (36%) were called active. Roughly 18% stayed inconclusive and do not appear here. Cut-off read from the data, not from the text of the source: active = normalized growth mostly below about 0.91 (no sharp cut-off); inconclusive = no clear call, values can overlap the other calls; inactive = mostly above about 0.92. Some of the results follow.

Experiment: chemical genetic growth profiling, strain panel (AID 1159580);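 note: tested at 20 µM; growth read once vehicle control cultures reached saturation at 30 °C; 1 = growth at the plate median or of vehicle wells; lower values mean less growth of the strain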
Settings: growth OD

Measured: normalized growth

CNC(Cc1c[nH]c2ccccc12)C(=O)O (centres undefined)
inactive: S. cerevisiae deletion strains, locus YJR066W, strain TOR1, hits give low values 0.932 | S. cerevisiae deletion strains, locus YKL009W, strain mrt4, hits give low values 0.99 | S. cerevisiae deletion strains, locus YKL068W, hits give low values 0.992 | S. cerevisiae deletion strains, locus YKL085W, strain MDH1 (second series), hits give low values 0.983 | S. cerevisiae deletion strains, locus YKL085W, strain MDH1, hits give low values 0.983 | S. cerevisiae deletion strains, locus YKL160W, strain elf1, hits give low values 0.973 | S. cerevisiae deletion strains, locus YKR001C, strain vps1, hits give low values 1 | S. cerevisiae deletion strains, locus YKR026C, strain gcn3, hits give low values 0.975 | S. cerevisiae deletion strains, locus YKR091W, strain srl3, hits give low values 0.976 | S. cerevisiae deletion strains, locus YLL001W, strain dnm1, hits give low values 0.972 | S. cerevisiae deletion strains, locus YLL026W, hits give low values 0.974 | S. cerevisiae deletion strains, locus YLL041C, strain sdh2, hits give low values 0.981 | S. cerevisiae deletion strains, locus YLR027C, strain aat2, hits give low values 0.965 | S. cerevisiae deletion strains, locus YLR039C, strain RIC1, hits give low values 1.03 | S. cerevisiae deletion strains, locus YLR058C, strain SHM2, hits give low values 0.989 | S. cerevisiae deletion strains, locus YLR102C, strain apc9, hits give low values 0.995 | S. cerevisiae deletion strains, locus YLR113W, strain HOG1, hits give low values 1.07 | S. cerevisiae deletion strains, locus YLR221C, strain rsa3, hits give low values 1.01 | S. cerevisiae deletion strains, locus YLR258W, strain gsy2, hits give low values 0.99 | S. cerevisiae deletion strains, locus YLR262C, strain YPT6 (second series), hits give low values 1.01 | S. cerevisiae deletion strains, locus YLR262C, strain YPT6, hits give low values 1.01 | S. cerevisiae deletion strains, locus YLR268W, strain sec22, hits give low values 1.03 | S. cerevisiae deletion strains, locus YLR320W, strain mms22, hits give low values 1.02 | S. cerevisiae deletion strains, locus YLR330W, strain CHS5, hits give low values 0.987 | S. cerevisiae deletion strains, locus YLR342W, strain FKS1 (second series), hits give low values 0.957 | S. cerevisiae deletion strains, locus YLR342W, strain FKS1, hits give low values 0.989 | S. cerevisiae deletion strains, locus YLR357W, strain rsc2, hits give low values 0.951 | S. cerevisiae deletion strains, locus YLR370C, strain arc18, hits give low values 0.987 | S. cerevisiae deletion strains, locus YLR371W, strain rom2, hits give low values 0.969 | S. cerevisiae deletion strains, locus YLR384C, strain iki3, hits give low values 1.01 | S. cerevisiae deletion strains, locus YLR418C, strain cdc73, hits give low values 0.983 | S. cerevisiae deletion strains, locus YML016C, strain PPZ1, hits give low values 0.984 | S. cerevisiae deletion strains, locus YML032C, strain rad52, hits give low values 0.963 | S. cerevisiae deletion strains, locus YML120C, strain ndi1, hits give low values 0.983 | S. cerevisiae deletion strains, locus YML124C, strain tub3, hits give low values 0.994 | S. cerevisiae deletion strains, locus YMR058W, strain fet3, hits give low values 0.981 | S. cerevisiae deletion strains, locus YMR078C, strain ctf18, hits give low values 0.984 | S. cerevisiae deletion strains, locus YMR125W, strain sto1, hits give low values 0.973 | S. cerevisiae deletion strains, locus YMR129W, hits give low values 0.988 | S. cerevisiae deletion strains, locus YMR205C, strain PFK2, hits give low values 0.965 | S. cerevisiae deletion strains, locus YMR223W, strain ubp8, hits give low values 0.972 | S. cerevisiae deletion strains, locus YMR231W, strain pep5, hits give low values 0.976 | S. cerevisiae deletion strains, locus YMR263W, strain SAP30, hits give low values 0.982 | S. cerevisiae deletion strains, locus YMR307W, strain GAS1, hits give low values 0.902 | S. cerevisiae deletion strains, locus YNL067W, strain RPL9B, hits give low values 0.988 | S. cerevisiae deletion strains, locus YNL071W, strain lat1, hits give low values 0.989 | S. cerevisiae deletion strains, locus YNL128W, strain TEP1, hits give low values 0.983 | S. cerevisiae deletion strains, locus YNL153C, strain GIM3, hits give low values 0.976 | S. cerevisiae deletion strains, locus YNL183C, strain NPR1, hits give low values 0.993 | S. cerevisiae deletion strains, locus YNL209W, strain ssb2, hits give low values 0.982 | S. cerevisiae deletion strains, locus YNL233W, strain BNI4, hits give low values 1 | S. cerevisiae deletion strains, locus YNL248C, strain rpa49, hits give low values 0.962 | S. cerevisiae deletion strains, locus YNL250W, strain rad50, hits give low values 0.961 | S. cerevisiae deletion strains, locus YNL271C, strain bni1, hits give low values 0.994 | S. cerevisiae deletion strains, locus YNL298W, strain CLA4, hits give low values 0.987 | S. cerevisiae deletion strains, locus YNL307C, strain MCK1, hits give low values 0.988 | S. cerevisiae deletion strains, locus YNL322C, strain KRE1 (second series), hits give low values 0.986 | S. cerevisiae deletion strains, locus YNL322C, strain KRE1, hits give low values 0.985 | S. cerevisiae deletion strains, locus YNR049C, strain mso1, hits give low values 0.978 | S. cerevisiae deletion strains, locus YNR052C, strain pop2, hits give low values 0.983 | S. cerevisiae deletion strains, locus YOL012C, strain htz1 1.5 | S. cerevisiae deletion strains, locus YOL147C, strain pex11, hits give low values 1.01 | S. cerevisiae deletion strains, locus YOR001W, strain rrp6, hits give low values 0.975 | S. cerevisiae deletion strains, locus YOR061W, strain CKA2, hits give low values 0.961 | S. cerevisiae deletion strains, locus YOR069W, strain VPS5, hits give low values 0.999 | S. cerevisiae deletion strains, locus YOR070C, strain gyp1, hits give low values 1 | S. cerevisiae deletion strains, locus YOR080W, strain dia2, hits give low values 0.99 | S. cerevisiae deletion strains, locus YOR083W, strain WHI5, hits give low values 0.975 | S. cerevisiae deletion strains, locus YOR106W, strain vam3, hits give low values 0.96 | S. cerevisiae deletion strains, locus YOR136W, strain idh2, hits give low values 0.991 | S. cerevisiae deletion strains, locus YOR144C, strain elg1, hits give low values 0.988 | S. cerevisiae deletion strains, locus YOR184W, strain ser1, hits give low values 0.985 | S. cerevisiae deletion strains, locus YOR231W, strain MKK1, hits give low values 1 | S. cerevisiae deletion strains, locus YOR265W, strain rbl2, hits give low values 0.974 | S. cerevisiae deletion strains, locus YOR270C, strain vph1, hits give low values 0.972 | S. cerevisiae deletion strains, locus YOR290C, strain snf2, hits give low values 0.934 | S. cerevisiae deletion strains, locus YOR316C, strain cot1, hits give low values 0.991 | S. cerevisiae deletion strains, locus YPL051W, strain arl3, hits give low values 0.99 | S. cerevisiae deletion strains, locus YPL055C, strain LGE1, hits give low values 0.953 | S. cerevisiae deletion strains, locus YPL078C, strain atp4, hits give low values 0.959 | S. cerevisiae deletion strains, locus YPL106C, strain sse1, hits give low values 0.985 | S. cerevisiae deletion strains, locus YPL240C, strain hsp82, hits give low values 0.989 | S. cerevisiae deletion strains, locus YPL256C, strain CLN2, hits give low values 0.978 | S. cerevisiae deletion strains, locus YPR119W, strain clb2, hits give low values 0.997 | S. cerevisiae deletion strains, locus YPR141C, strain kar3, hits give low values 0.986 | S. cerevisiae deletion strains, locus YPR163C, strain tif3, hits give low values 0.993 | S. cerevisiae deletion strains, locus YPR167C, strain met16, hits give low values 0.992 | S. cerevisiae deletion strains, strain wtn01, hits give low values 1.02 | S. cerevisiae strains, strain wild type, hits give low values 1
